These entries were drawn from the full list.
aSyn UTR act: Activators via SNCA 5'UTR binding, MLPCN. alpha-synuclein 5'UTR reporter, activators screen. activity score, % (tested at 7.5 µM), hits read low. hit rate 7.1% among 300,000. AID 1814; in the data active = activity score below about -60%
The depositor's hits bear a star.

SMILES	aSyn UTR act
Cc1ccc(C(=O)OCC(=O)c2c[nH]c3ccccc23)cc1	-147*
CCCC(=O)NC(=S)Nc1ccc(C(C)=O)cc1	-84*
N/C(=N\OC(=O)c1ccc2c(c1)OCO2)c1cccc(Br)c1	-146*
Cc1ccc(-c2nc(NCc3ccco3)n(C(=O)c3ccco3)n2)cc1	-143*
NS(=O)(=O)c1ccc(N/N=C/c2cn(-c3ccccc3)nc2-c2ccccc2)c([N+](=O)[O-])c1	-121*
S=c1[nH]nc(-c2cc3c(s2)-c2ccccc2CC3)o1	-123*
Cc1ccc(SCC(=O)Nc2nccs2)cc1	-107*
c1ccc2oc(NC3=NCN(C4CCCCC4)CN3)nc2c1	-174*
Cc1ccc(O)c(C2=NNC(c3ccc(Cl)cc3)C2)c1 (stereo not drawn)	-128*
Clc1ccc2nnnc(-c3ccccc3)c2c1	-375*
O=C(/C=C/c1cccc(Cl)c1)Nc1ncccn1	-76*
Cc1ccnc(NC(=O)CNC(=O)c2sc3ccccc3c2Cl)c1	-216*
Cc1ccc(-c2cnn(-c3cccc(C(F)(F)F)c3)c2N)cc1	-147*
N#Cc1ccc(C(=O)Nc2nc3ccccc3[nH]2)cc1	-88*
c1ccc(-c2csc(-n3cccn3)n2)cc1	-130*
CSc1nsc(SCC(=O)Nc2nc3ccc(C)cc3s2)n1	-84*
CN(C)c1ccc(N=C/C=C2/N(C)c3ccccc3C2(C)C)cc1	-84*
Cc1cc(-c2ccco2)c(C#N)c2nc3ccccc3n12	-100*
Cc1cc(C)nc(NC(=O)/C=C/c2ccc3c(c2)OCO3)c1	-207*
CCOC(=O)C/C(C)=N/NC(=O)c1cccs1	-131*
CNC(=O)c1ccc(-c2ccc(OC)cc2)s1	-151*
COc1ccc(Nc2nc(N)nc(CSC(=S)N3CCOCC3)n2)cc1	-87*
CCCc1ccc(Oc2cc(Cl)nc(N)n2)cc1	-149*
Cc1ccc(NC(=O)Nc2cccs2)c(Cl)c1	-201*
Cc1nc(NC(=O)c2ccc(F)cc2)sc1C(=O)Nc1ccc2c(c1)CCC2	-99*
SMILES	aSyn UTR act
Cc1ccc(C(=O)NC(=S)NCC2CCCO2)cc1Br (stereo not drawn)	-155*
Oc1ccccc1/C=N/Nc1ccccc1	-133*
COc1cc2c(cc1NC(=O)C(C)Sc1cccc[n+]1[O-])oc1ccccc12 (stereo not drawn)	-241*
CCN(CC)S(=O)(=O)c1cccc(C(=O)NCCc2ccccc2)c1	-159*
CCOC(=O)C1=NN(C(=O)c2cccc(Br)c2)C(O)(C(C)(C)C)C1 (stereo not drawn)	105
CC1CCC(NC(=O)C2CCN(c3c4c(nc5ncnn35)CCC4)CC2)CC1 (stereo not drawn)	-65*
Cc1ccc(C(=O)Nc2cc3ccccc3oc2=O)cc1	111
COc1ccc(NC(=O)c2cc3c(-c4ccc(OC)c(OC)c4)nn(C)c3s2)cc1OC	-70*
CCCc1cc(=O)n2[nH]c(-c3ccc(Cl)cc3)cc2n1	-141*
Cc1nc2ccc(NC(=O)Cc3c(F)cccc3Cl)cc2s1	-126*
Cc1ccc(Cn2nnnc2CN2CCC(c3nc4ccc(Cl)cc4[nH]3)CC2)cc1	78
CCc1ccc(C(=O)COC(=O)c2ccc(-c3nnc(-c4ccccc4)o3)cc2)cc1	-161*
O=C(NCCn1ccc2ccccc21)c1ccc2c(c1)OCO2	-108*
COc1ccc(C(=O)CNc2ccccc2C#N)cc1	-93*
Cn1ccnc1SCC(=O)Nc1ccc2nc(SCC(=O)NC3CC3)sc2c1	-152*
CNC(=O)c1c(NC(=O)c2cccc(C)c2)sc2c1CCC2	-213*
CC(C)c1ccc(N=C2N=C(N)c3ccccc32)cc1	-132*
CC(C)c1nc2sc3ccccc3c(=O)c2c(=O)n1Cc1ccccc1	54
O=C(NNc1nc2ccccc2s1)Nc1ccccc1	-255*
Cc1cc(N/N=C/c2cccc(Br)c2)nc2ccccc12	-241*
Brc1ccc(N/N=C(/N=Nc2nn[nH]n2)c2ccccc2)cc1	97
CCCCc1nnc(NC(=O)C2CCCO2)s1 (stereo not drawn)	-86*
COc1ccc(N(CC(=O)Nc2cc(Cl)ccc2OC)S(=O)(=O)c2c(C)noc2C)cc1	71
COc1cc(/C=C/C(=O)NC(=O)c2ccccc2O)ccc1O	-161*
Cc1cnc(C(=O)Nc2ccc3c(c2)CCC3)cn1	-136*
SMILES	aSyn UTR act
CCCc1noc(-c2ccc(-c3ccccc3)cc2)n1	-112*
Cc1ccc(NC(=O)CCSc2ccccn2)cc1	-145*
O=c1c(C=Nc2cccc(C(F)(F)F)c2)c[nH]n1-c1cccc(Cl)n1	-65*
Cc1ccnc(Nc2nc(-c3ccc(F)cc3)cs2)c1	-162*
COc1cccc(OCc2cc(C(=O)N(C)Cc3nccn3C)no2)c1	-142*
O=C(Nc1ccc(N2CCCC2)c(Cl)c1)c1ccco1	-113*
N#CCCN1CCN(C(=S)c2ccc(-c3cccc(Cl)c3)o2)CC1	-89*
CC1CCN(C(=O)CSc2nc3ccccc3s2)CC1	-154*
O=C(/C=C/Nc1ccccc1C(F)(F)F)c1ccco1	-321*
Cc1ccc(NC(=O)NCCN2C(=O)C3C4C=CC(C4)C3C2=O)cc1 (stereo not drawn)	-81*
CN1CCN(/N=C/c2ccc(-c3ccc([N+](=O)[O-])cc3Cl)o2)CC1	-104*
O=C(Nc1nc(-c2ccc(Cl)cc2)cs1)C1CCCO1 (stereo not drawn)	-90*
CCOC(=O)c1sc(NC(=O)C(C)(C)C)cc1C	-166*
Cc1csc(NC(=O)Cc2c[nH]c3ccccc23)n1	-95*
Cc1ccc(Cn2c(CCNc3nc(-c4ccc(Cl)c([N+](=O)[O-])c4)cs3)nc3cc(Cl)c(Cl)cc32)cc1	-78*
CC1CCCCN1CCCNC(=O)c1ccc2nc(N3CCCCC3)sc2c1 (stereo not drawn)	-326*
C=CCC(CC(O)COCCC)C(=O)NNC(=S)Nc1ccccc1 (stereo not drawn)	-113*
CCCCN(CC)CCNC(=O)c1cc2c(-c3ccc(Cl)cc3)nn(C)c2s1	79
COc1cccc(/C=N/NC(=O)c2cccs2)c1	-137*
Cc1cccc(C(=O)CC(=O)c2cc(Cl)ccc2O)c1	64
S=C(N/N=C/c1ccc(Cl)c(Cl)c1)Nc1ccccc1Cl	-81*
CCC(=O)Oc1oc(-c2ccccc2)nc1C=Nc1ccccc1OC	-63*
COc1ccc(Nc2oc(COc3ccc(C)cc3)nc2C#N)cc1	68
O=C(NCCO)c1ccc(CSc2nc3ccccc3[nH]2)cc1	-66*
COc1cc(/C=C2\CCC/C(=C\c3ccc(O)c(OC)c3)C2=O)ccc1O	-394*
SMILES	aSyn UTR act
O=C(c1ccc2nc(N3CCCCC3)sc2c1)N1CCN(c2ccccn2)CC1	-112*
O=C(O)c1cccc(NC2=C(Cl)C(=O)c3ccccc3C2=O)c1	-191*
COc1cccc(/C=N/NC(=O)CCn2nnc3ccccc32)c1	-120*
CSc1ccccc1C(=O)Nc1ncc(C)s1	-63*
Cc1cccc(NC(=S)Nc2ccccn2)c1	-71*
Cn1ccsc1=NC(=O)c1ccc(Cl)c([N+](=O)[O-])c1	-117*
CN(C)CCCN(C(=O)C1=COCCO1)c1nc2ccc(Br)cc2s1	-63*
CCN(CC)c1ccc(-c2nn3c(-c4n[nH]c5c4CCC5)nnc3s2)cc1	72
Cc1cc(C(=O)COC(=O)c2ccc(O)cc2)c(C)n1Cc1ccco1	-140*
CCC(C)(C)NC(=O)C(c1ccncc1)N(C(=O)c1sc(C)nc1C)c1ccc(C)cc1 (stereo not drawn)	-62*
COc1ccc(CCNC(=O)c2ccc3nc(N4CCCCC4)sc3c2)cc1OC	-131*
Cc1c(NC(=O)Nc2ccc3c(c2)OCO3)cccc1[N+](=O)[O-]	-96*
Cc1cc(N2CCCCC2)nc2ccc(NC(=O)CCC(=O)NCCC(C)C)cc12	-131*

Bioassay records as filed in PubChem BioAssay.
